Assay outcomes as filed in PubChem BioAssay.
In the library only some 2.2% were active in any assay of this set; here they are far more common.
TMEM16A act: TMEM16A chloride channel activators or potentiators, primary screen, cell-based, HTS; Anoctamin-1 (Mus musculus), Q8BHY3; HEK293 TMEM16A/YFP-H148Q/I152L, iodide quench fluorescence; stronger effect = lower value; B-score at 10 µM; hit rate 0.3% among 340,000; AID 623877, 2012;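 active = fluorescence-ratio B-score plate-corrected deviation score at least 3 library SD below zero, with starting fluorescence score within 5 deviations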;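 also: channel opened by trigger with iodide after compound preincubation; score built on the fluorescence ratio of max minus min over baseline; more negative score means more quench and so TMEM16A activation or potentiation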
TLR4-MyD88 BLA: inhibitors of TLR4-MyD88 association in cells, primary screen, cell-based, HeLa CL3-4, BLA complementation, FRET ratio. Toll-like receptor 4 (Homo sapiens) + Myeloid differentiation primary response protein …. hit rate 0.18% among 200,000. inhibition, % at 8.4 µM. HeLa CL3-4 TLR4/MyD88 BLA complementation; in the data active = inhibition above about 25%;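 also: 0% = vehicle and 100% = reference inhibitor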
GRK2 inh: compounds blocking aptamer binding on GRK2 – biochemical, human GRK2, bead flow cytometry, HTS, primary screen; FAM-aptamer displacement from GRK2; inhibition of aptamer binding, % at 10 µM; hit rate 0.59% among 330,000; AID 488847, 2010;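 active = inhibition of aptamer binding above 40%, roughly 3 SD of noise, on plates passing a quality check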;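 also: median bead fluorescence of bound FAM aptamer so fluorescent compounds give negative values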
ANO1 block: TMEM16A chloride channel inhibitors, primary screen, cell-based, HTS; HEK293 TMEM16A/YFP iodide influx fluorescence, ionomycin; hit rate 1.2% among 310,000; Anoctamin-1 (Mus musculus), Q8BHY3; normalized B-score (activity score, 25-100; higher = stronger inhibition) at 10 µM; AID 588511, 2011;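 active = ratio plate-corrected score three or more library SD toward inhibition, starting fluorescence score within five deviations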;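 also: score derived from kinetic fluorescence span divided by baseline fluorescence per well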
TLR9-MyD88 inh: inhibitors of TLR9-MyD88 association in cells, primary screen, cell-based, CHO, BLA complementation, fluorescence | Toll-like receptor 9 (Homo sapiens) + Myeloid differentiation primary response protein … | CCF4 FRET ratio | inhibition, % at 4.98 µM | hit rate 0.21% among 340,000 | AID 504734, 2011;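 active = inhibition above the mean over all tested compounds plus 3 SD, cut at about 21% in these data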;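 also: 0% = DMSO only wells and 100% = clavulanate BLA inhibitor control wells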
NOD2-RIPK2 inh: NOD2-RIPK2 binding disruptors in cells, primary screen, fluorescence, CHO cells, BLA complementation | Receptor-interacting serine/threonine-protein kinase 2 (Homo sapiens), O43353 | CCF4 ratio | inhibition, % at 4.98 µM | hit rate 0.38% among 360,000 | AID 624267, 2012; in the data active = inhibition above about 21%;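 also: 0% = vehicle only and 100% = reference blocker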
* hit, by the source's call; i = inactive; / = no result shown.

SMILES	TMEM16A act	TLR4-MyD88 BLA	GRK2 inh	ANO1 block	TLR9-MyD88 inh	NOD2-RIPK2 inh
N/C(=N\OC(=O)COc1ccc2ccccc2c1Br)c1cccnc1	/	-1.7	0.0	25*	/	/
CCc1ccc(C2=CC(c3cc(Br)ccc3F)n3ncnc3N2)cc1 (stereo unspecified)	i	17.0	3.0	i	29.4*	38.5*
CCOc1ccc(NC(=O)c2cc3ccccc3cc2OC)cc1	i	/	1.0	i	-1.9	0.9
COc1ccccc1-c1ccc(SCc2ccccc2F)nn1	i	5.8	1.0	25*	8.1	7.4
COc1ccc(-c2csc(NC(=O)c3ccccc3OC)c2C(=O)O)cc1OC	i	/	2.0	i	4.8	-8.2
O=C1Nc2ccccc2-n2nnnc2C1N1CCN(C(=O)C2CCCO2)CC1 (stereo unspecified)	/	/	/	/	/	-3.8
COc1ccc(-c2onc(C)c2-c2cscn2)c(O)c1	i	-15.6	0.0	i	-3.6	-0.7
CCC(C)CCN1C(N(C)C)=NC[C@@H]1Cc1ccccc1 (stereo partly specified)	i	/	0.0	i	-9.9	-7.5
Cc1ccccc1CCN1CCCC(CN(C)C(=O)c2ccc3ncccc3c2)C1 (stereo unspecified)	i	/	1.0	i	-2.5	-4.1
CCC(C)n1c(=S)[nH]c2c(sc3ccc([N+](=O)[O-])cc32)c1=O (stereo unspecified)	i	1.5	0.0	25*	-14.9	-16.5
CCc1ccc(OCC(=O)c2c(O)c3ccccc3oc2=O)cc1	i	7.8	0.0	i	-12.9	0.5
CC(C)N1C(=O)S/C(=C/c2ccc(Sc3nc4ccccc4[nH]3)o2)C1=O	i	-8.8	7.0	100*	-1.9	-5.3
C/C(=N/OC(=O)c1ccc(C)cc1)c1cccs1	i	10.9	2.0	i	-6.4	-8.5
c1ccc2c(c1)CCN(c1ncnc3c1[nH]c1ccccc13)C2	i	/	2.0	100*	-5.8	2.7
CC(C)(C)C1COc2ccccc2N1C(=O)c1ccccc1Cl (stereo unspecified)	-15*	/	1.0	i	-9.6	2.2
Cc1ccc(NC(=O)CCCCCN2C(=O)[C@@H]3Cc4ccccc4CN3C2=O)cc1	i	/	0.0	i	-4.1	2.0
COc1cc(/C=C2/SC(=S)N(CC(=O)O)C2=O)ccc1OC(=O)c1ccco1	-5.33*	/	0.0	i	2.5	-10.6
Cc1cccc(C(=O)Nc2ccc(C(=O)c3ccccc3)cc2)c1	i	/	1.0	i	/	-9.6
CCSc1nnc(NC(=O)C(CC)(C(F)(F)F)C(F)(F)F)s1	i	-9.1	0.0	100*	3.2	-7.4
CC(C)=CCc1c(-c2ccc(O)cc2O)oc2c3c(cc(O)c2c1=O)OC(C)(C)C=C3	/	/	2.0	25*	/	/
O=C(NCCCNC(=O)c1cccs1)c1cccs1	-11.6*	-7.6	0.0	i	1.3	-0.3
COCCCNC(=O)c1c(-c2ccccc2)noc1C	/	-2.7	0.0	i	-4.9	-5.3
O=C(Cc1ccccc1)NN1C(=O)C2C3C=CC(C3)C2C1=O (stereo unspecified)	-37.8*	-4.0	3.0	i	-3.1	2.9
O=C(CN1C(=O)C2CCCCC2C1=O)NC1CCCc2ccccc21 (stereo unspecified)	i	/	/	/	-10.5	-2.6
O=C(CCC(=O)N1CCOc2ccccc21)NCc1cccnc1	i	/	0.0	i	4.0	-6.6
C=C(C)COc1ccc(-c2[nH]ncc2Oc2ccccc2OCC)c(O)c1	i	-4.3	0.0	100*	-5.8	3.2
Cc1cccnc1NC(=O)CNC(=O)c1cccs1	i	/	0.0	i	-4.9	-6.0
